Among the data in PubChem BioAssay (EPA / NIEHS) are outcome and AC50 values, retold here.

Activity calls are given as the source filed them. The calls were made as follows: active = hit-call score of the fitted dose curve at least 0.9, where 1 is the maximum; inactive = score below 0.9.

Read-out in this test: matrix metalloproteinase-3 (MMP3), MMP3 (gene 4314)
Nature of the test: LTEA_HepaRG_MMP3: Life Technologies and Expression Analysis (LTEA) Assay for matrix metalloproteinase-3 (MMP3) using HepaRG (AID 2283519). To be noted: mRNA level, 48 h; actives raise or lower the signal. Here is the method:
LTEA_HepaRG is a cell based, multiplexed-readout assay that uses HepaRG, a human liver cell line, with measurements taken at 48 hours after chemical dosing on a 96-well plate.LTEA_HepaRG_MMP3 is one of 102 assay component(s) measured in the LTEA HepaRG cell culture assay. It is a marker of Fibrosis.Data from the assay component LTEA_HepaRG_MMP3 was analyzed into 1 endpoint. This assay endpoint, LTEA_HepaRG_MMP3, was analyzed with bidirectional fitting relative to DMSO as the negative control and baseline of activity. Using a type of inducible reporter, measures of mRNA induction for gain or loss-of-signal activity can be used to understand regulation of transcription factor activity. To generalize the intended target to other relatable targets, this assay endpoint is annotated to the protease intended target family, where the subfamily is matrix metalloproteinase.
A total of 1060 chemcials from the ToxCast library were tested in eight-point concentration-response experiments. Cell culture and cytotoxicity assays were conducted at Thermo Fisher Scientific's Custom Services facility (Madison, WI). A single lot of human HepaRG cells (Thermo Fisher Scientific, Frederick, MD) was used for the cell culture experiments. 96-well format collagen type I coated plates of human HepaRG cells were prepared using established methods. Briefly, cryopreserved HepaRG cells were thawed, plated at a density of approximately 100,000 cells/well in HepaRG Thaw, Plate, and General Purpose media (HPRG770, Thermo Fisher Scientific), and incubated for 48 hours. 0.5% DMSO was selected as vehicle control to balance the requisite need of DMSO in HepaRG cultures to maintain differentiation (for example, baseline metabolism, proportions of hepatocytes vs. cholangiocytes), while enabling further hepatic receptor pathway activation (for example, PXR and CAR) in response to chemical exposure. 48 hours after plating, the culture medium was replaced with HepaRG Serum-Free Incudtion Media. Cells were exposed to each test chemical in duplicate and maintained in CO2 incubators for another 48 hours. Chemical plates were thawed to room temperature and 200x concentrations of treatment groups were prepared. 8-point conentration-reponse curves were made with the highest exposure at 100 uM, followed by half-log dilutions, all in 0.5% DMSO. Each test plate contained variouse controls, induction positive controls (1mM phenobarbital), cytotoxicity positive controls ([…] aflatoxin B1), vehicle controls (0.5% DMSO), and total lysis controls (0.5% DMSO). Cell morphology images were taken using an Essen IncuCyte FLR automated microscope, with six 96-well plates imaged in about 24 minutes. Images were captured and exported and JPEG files. Spent culture media was transfered to black-well plates for the LDH assay, and remaining media was sorted at -80 C for later use. Cells were treated with RLT buffer and frozen until shipped for gene expression analysis. Total RNA was isolated from the cell suspension in 75 uL of Buffer RLT (Qiagen, Germantown, MD 20874) by Quintiles/Expression Analysis (Durham, NC) using a custom isolation procedure. Total RNA from each plate well was transferred to a preamplification plate. Fluidigm's 96.96 Dynamic ArrayTM (Fluidigm, Amsterdam, the Netherlands) technology was used for gene expression analyses by quantitative reverse transcription polymerase chain reaction (qRT-PCR, performed by Quintiles/Expression Analysis, Durham, NC)89. Standard TaqManTM Assays (Applied Biosystems/ThermoFisher Scientific, Foster City, CA) were used to assess the expression of 93 genes selected based on their selectivity and sensitivity to important hepatic receptors known to be modulated by environmental chemicals; importance in human hepatocyte functionality; and hepatotoxicity. […]
In the case of `C[C@](N)(Cc1ccc(O)c(O)c1)C(=O)O`, the outcome was inactive.

Turning to `O=C(O)c1cccc(Oc2ccccc2)c1`, the molecule was classed as inactive. Still for that read-out and setting: with `COC(=O)CC(=O)OC` the entry was “inactive”. Still for that read-out and setting: with `CC(C)CCO` the entry was “inactive”.

Consider `CC(O)CN(CCN(CC(C)O)CC(C)O)CC(C)O` (stereo not given), for which the molecule was classed as inactive. As to `CCNc1ccccc1`, the outcome was inactive. Take `CCOC(=O)COc1ccc2c(c1)CC(NCC(O)c1cccc(Cl)c1)CC2` (stereo not given): the outcome was inactive. As to `NC(=O)NO`, the result was inactive.

As for `COCCOc1cc2cc(C(=O)NC3CCN(C(C)C)CC3)n(CC(=O)Nc3ccc(Cl)cn3)c2cn1`, the outcome was inactive.

Turning to `CCCCCCCCO`, the outcome was inactive. Same read-out and setting: with `CCOC(=O)c1ccc(C2CCC(NC[C@H](O)COc3ccc(O)c(NS(C)(=O)=O)c3)CC2)cc1` (stereo not given in full) the entry was “inactive”; with `O=C(NS(=O)(=O)/C=C/c1ccccc1)c1ccc(F)cc1Cl`, “inactive”. Same read-out and setting: the same measure for `CC(C)CC(C)(O)C#CC(C)(O)CC(C)C` (stereo not given): “inactive”. Still for that read-out and setting: the same measure for `CC(=O)OCCC(C)C`: “inactive”. For `Nc1ccc(Nc2ccccc2)cc1`, the molecule was classed as inactive.

With `O=C1CCCCCN1`, the molecule was called inactive.

`CC(C)CCCCCCCOC(=O)CCCCC(=O)OCCCCCCCC(C)C`: the molecule was classed as inactive. Still for that read-out and setting: the same measure for `CC[C@H]1OC(=O)[C@H](C)[C@@H](O[C@H]2C[C@@](C)(OC)[C@@H](O)[C@H](C)O2)[C@H](C)[C@@H](O[C@@H]2O[C@H](C)C[C@H](N(C)C)[C@H]2O)[C@](C)(O)C[C@@H](C)C(=O)[C@H](C)[C@@H](O)[C@]1(C)O`: “inactive”.

As to `CNCc1ccc(NC(=O)c2c[nH]c3c2C(=O)CCC3)cc1`, the molecule was classed as inactive. The same measure, in the same setting: the same measure for `CCCCCCc1ccc(O)cc1O`: “inactive”; for `CCCC(=O)OCC`: “inactive”; for `CCOCCO`: “inactive”.

Regarding `COC(=O)c1ccccc1O`, the call was inactive. On the same count and under the same terms, the same measure for `Cn1c(=O)c2c(ncn2C)n(C)c1=O`: “inactive”. Turning to `CCCCC(CC)COC(=O)c1ccc(C(=O)OCC(CC)CCCC)cc1` (stereo not given), the outcome was inactive. Consider `Cn1c(=O)cc(Oc2ccc(F)cc2F)c2cnc(NCC(C)(C)O)nc21`, for which the AC50 – broadly, the midpoint of the concentration-response curve, whichever way the signal moves – is 22.1 µM (active). On the same count and under the same terms, with `O=C(OC[C@H]1O[C@@H](OC(=O)c2cc(O)c(O)c(OC(=O)c3cc(O)c(O)c(O)c3)c2)[C@H](OC(=O)c2cc(O)c(O)c(OC(=O)c3cc(O)c(O)c(O)c3)c2)[C@@H](OC(=O)c2cc(O)c(O)c(OC(=O)c3cc(O)c(O)c(O)c3)c2)[C@@H]1OC(=O)c1cc(O)c(O)c(OC(=O)c2cc(O)c(O)c(O)c2)c1)c1cc(O)c(O)c(OC(=O)c2cc(O)c(O)c(O)c2)c1` the figure was 15.2 µM (active); with `COc1cccc(-c2ccc(/C=C\CN3CCCCCC3)cc2Cl)c1`, 69.3 µM (active). Regarding `CC[C@H]1CC[C@H](NCc2cc3c(cc2OC)[C@H]2C[C@H]2C(=O)N3C)[C@H](c2ccccc2)N1`, the result was inactive. Turning to `COc1ccc2sc(C(=O)Nc3nnn[nH]3)c(OC(C)C)c2c1`, the AC50 is 27.1 µM (active). With `CC[C@H](C)C(=O)O[C@H]1C[C@@H](C)C=C2C=C[C@H](C)[C@H](CC[C@@H]3C[C@@H](O)CC(=O)O3)[C@H]21`, the outcome was inactive. `Cc1ccc(C)c(O)c1`: the molecule was called inactive.

On to `CC(=O)OC[C@H]1O[C@@](COC(C)=O)(O[C@H]2O[C@H](COC(C)=O)[C@@H](OC(C)=O)[C@H](OC(C)=O)[C@H]2OC(C)=O)[C@@H](OC(C)=O)[C@@H]1OC(C)=O`, for which the call was inactive. On the same count and under the same terms, the same measure for `CC/C(=C\C(=N/O)C(N)=O)C(C)[N+](=O)[O-]` (stereo not given): “inactive”; for `CNS(=O)(=O)c1cc(C(=O)N2CCC(CCN3C4CCC3CC(n3c(C)nc5ccccc53)C4)(c3cccc(F)c3)CC2)c(Cl)cc1F` (stereo not given): “inactive”.

`O=P(OC(CCl)CCl)(OC(CCl)CCl)OC(CCl)CCl`: the AC50 is 23.3 µM (active).

`On1ccccc1=S`: the call was inactive. As for `CC1=CC(=O)CC(C)(C)C1`, the molecule was classed as inactive. Take `O=c1n(CC2CO2)c(=O)n(CC2CO2)c(=O)n1CC1CO1` (stereo not given): the outcome was inactive. Consider `CC(C)c1cccc(C(C)C)c1N1C(=O)c2ccc(O)cc2C1=O`, for which the AC50 is 93.4 µM (active).
